Results filed as inconclusive are left out. Where a call stands in place of a potency, no number is given. Calls of active or inactive are those of the source. The call rests on the fitted dose curve; in most records, active means well fitted inhibition curve with a large enough effect; inconclusive means small, poorly fitted or top-dose-only effect; inactive means no such curve, though single readings can be large or run the other way.

N-terminal Xaa-Pro-Lys N-methyltransferase 1 (Homo sapiens), sequence (Q9BV86 whole entry, looked up): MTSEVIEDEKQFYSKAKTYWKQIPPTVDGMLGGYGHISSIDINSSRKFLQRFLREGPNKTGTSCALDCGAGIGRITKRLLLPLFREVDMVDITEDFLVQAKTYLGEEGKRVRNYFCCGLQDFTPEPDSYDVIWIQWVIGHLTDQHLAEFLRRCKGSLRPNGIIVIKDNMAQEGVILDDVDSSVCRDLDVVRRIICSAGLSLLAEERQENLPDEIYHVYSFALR

The first experiment has as its target N-terminal Xaa-Pro-Lys N-methyltransferase 1 (Homo sapiens) (UniProt Q9BV86). As to the kind of experiment: qHTS Assay for Inhibitors of N-terminal methyltransferase 1 (NTMT1): LOPAC validation of the NTMT1 SAHH-coupled ThioGlo3 Assay (AID 1347143).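 Further: SAH from peptide methylation measured as thiol fluorescence via SAHH coupling and ThioGlo3; nearly all actives have a fitted effect of over 70% in size.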 Further: potency means the concentration at half of the fitted maximal effect. Particulars: recombinant NTMT1, SAHH-coupled ThioGlo3 fluorescence; series mostly up to 114 µM. In outline: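 NTMT1 125nM + cpds (various conc.), 1 min RT; add SAM 100uM/SAHH 10uM/ThioGlo3 15uM (addition mix). SAHH-coupled thiol detection, Ex340/Em450, t0 and 30 min RT; signal normalized to background. LOPAC 1280-cpd pilot.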
Take `O=C(Nc1ccc2[nH]ncc2c1)C1CCC1`: the Potency entry was “inactive”.

As to `O=C1NC(=O)c2c1c(-c1ccccc1)cc1[nH]c3ccc(O)cc3c21`, the Potency is 50.1 µM (active).

Regarding `N[C@H](CCCP(=O)(O)O)C(=O)O`, the Potency entry is “inactive”.

Consider `S=c1[nH]c(-c2ccccc2)cn1-c1ccccc1`, for which the Potency was 6.31 µM (active).

Take `CCCCCCCCCCCCCCCC(=O)OC(CC(=O)O)C[N+](C)(C)C` (stereo not given): the Potency entry is “inactive”.

With `CCCCCCCC/C=C\CCCCCCCC(=O)NCCO`, the Potency entry is “inactive”.

Consider `CC12C(=O)OC(=O)C1(C)C1CCC2O1` (stereo not given), for which the Potency result was “inactive”.

With `COC(=O)c1c(C)[nH]c(C)c1C(=O)c1ccccc1Cc1ccccc1`, the Potency result was “inactive”.

Turning to `Cn1cc(C2=C(c3ccc(Cl)cc3Cl)C(=O)NC2=O)c2ccccc21`, the Potency result is “inactive”.

For `COc1cccc(OC)c1OCCNCC1COc2ccccc2O1` (stereo not given), the Potency result is “inactive”.

`CCCCCCCCc1ccc(-c2ccc(C(=O)O)cc2)cc1`: the Potency was 50.1 µM (active).

Regarding `O=c1[nH]c2cc(C(F)(F)F)ccc2n1-c1cc(C(F)(F)F)ccc1O`, the Potency entry is “inactive”.

For the molecule `COc1ccccc1CNCCCCCCNCCCCCCCCNCCCCCCNCc1ccccc1OC`, the Potency is 35.5 µM (active).

Consider `O=C(Nc1ccc2c(c1)CCN(Cc1ncn[nH]1)C2)c1ccccc1-c1ccc(C(F)(F)F)cc1`, for which the Potency result was “inactive”.

For the molecule `O=[N+]([O-])c1ccc2c(c1)S(=O)(=O)C=C2`, the Potency is 44.7 µM (active).

Take `Cc1ccc(S(=O)(=O)/C=C/C#N)cc1`: the Potency was 5.62 µM (active).

In the case of `O=S(=O)(c1cccc2c(I)cccc12)N1CCCNCC1`, the Potency was 39.8 µM (active).

Consider `NC[C@@H]1O[C@H](C23CC4CC(CC(C4)C2)C3)Cc2c1ccc(O)c2O`, for which the Potency was 50.1 µM (active).

Consider `O=C(Nc1ccncc1)c1cc([N+](=O)[O-])ccc1Cl`, for which the Potency result is “inactive”.

In the case of `O=C(Nc1ccccc1)c1cc([N+](=O)[O-])ccc1Cl`, the Potency result is “inactive”.

Consider `CC(C)NCC(O)COc1cccc2ccccc12` (stereo not given), for which the Potency result was “inactive”.

On to `CN(CCCOc1ccc(Cc2ccccc2)cc1)CCC(=O)O`, for which the Potency entry is “inactive”.

As for `CNCC[C@H](Oc1ccc(C(F)(F)F)cc1)c1ccccc1`, the Potency entry is “inactive”.

Turning to `C=CCc1cccc(/C=N/NC(=O)CN2CCN(Cc3ccccc3)CC2)c1O`, the Potency entry is “inactive”.

For the molecule `COc1cc2c(CCNC(C)=O)c[nH]c2cc1Cl`, the Potency result was “inactive”.

As for `CC(C)(C=O)Cc1cc(C(C)(C)C)c(O)c(C(C)(C)C)c1`, the Potency result was “inactive”.

With `O=C1NC(=O)/C(=C/c2ccc(-c3ccc(F)cc3O)o2)S1`, the Potency was 44.7 µM (active).

With `C[C@@H](CN1CCC(Cc2ccccc2)CC1)[C@@H](O)c1ccc(O)cc1`, the Potency result was “inactive”.

As to `CC(C)NC[C@H](O)COc1cccc2[nH]ccc12`, the Potency entry is “inactive”.

`NS(=O)(=O)C#Cc1ccccc1`: the Potency entry is “inactive”.

Turning to `O=C(O)c1cc(=O)c2c(Cl)cc(Cl)cc2[nH]1`, the Potency entry is “inactive”.

Regarding `CS(=O)(=O)c1ccc(-n2nc(C(F)(F)F)cc2-c2ccc(F)cc2)cc1`, the Potency entry is “inactive”.

Consider `O=C(O)CNC(=O)C(CS)Cc1ccccc1` (stereo not given), for which the Potency entry is “inactive”.

As for `NS(=O)(=O)c1ccc(-n2nc(C(F)(F)F)cc2-c2ccc(Cl)cc2)cc1`, the Potency result is “inactive”.

For `O=C1C(SCCO)=C(SCCO)C(=O)c2ccccc21`, the Potency result was “inactive”.

Regarding `Cc1ccc(O)c(N=Nc2ccccc2)n1`, the Potency was 50.1 µM (active).

`OC[C@H]1O[C@@H](n2cnc3c(NC4CCCCC4)ncnc32)[C@H](O)[C@@H]1O`: the Potency result is “inactive”.

As for `CN1CC(=O)N/C1=N/C(=O)Nc1cccc(Cl)c1`, the Potency result is “inactive”.

In another experiment the test system is Zika virus NS2B-NS3 protease (unlinked). As to the kind of experiment: Optimization of GU AMC qHTS for Zika virus inhibitors: Unlinked NS2B-NS3 protease assay (AID 1347151). Further: nearly all actives have a fitted effect of over 80% in size. Particulars: recombinant ZIKV NS2B-NS3 protease, fluorogenic AMC substrate; series mostly up to 52.5 µM. In outline: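 In this qHTS, compounds acted on 25 nM unlinked Zika NS2B–NS3 in pH 8.0 Tris/Tween buffer. Cleavage of an AMC peptide ran 15 min at room temperature, to about 20% conversion.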
Background: Quantitative high-throughput screening tests each substance at several concentrations.
Take `O=C(Nc1ccc2[nH]ncc2c1)C1CCC1`: the Potency result was “inactive”.

As for `N[C@H](CCCP(=O)(O)O)C(=O)O`, the Potency result was “inactive”.

For `CCCCCCCCCCCCCCCC(=O)OC(CC(=O)O)C[N+](C)(C)C` (stereo not given), the Potency result is “inactive”.

As to `CCCCCCCC/C=C\CCCCCCCC(=O)NCCO`, the Potency entry was “inactive”.

Turning to `CC12C(=O)OC(=O)C1(C)C1CCC2O1` (stereo not given), the Potency result was “inactive”.

For the molecule `Cn1cc(C2=C(c3ccc(Cl)cc3Cl)C(=O)NC2=O)c2ccccc21`, the Potency result is “inactive”.

Take `COc1cccc(OC)c1OCCNCC1COc2ccccc2O1` (stereo not given): the Potency entry was “inactive”.

Consider `O=C(Nc1ccc2c(c1)CCN(Cc1ncn[nH]1)C2)c1ccccc1-c1ccc(C(F)(F)F)cc1`, for which the Potency entry is “inactive”.

Turning to `O=[N+]([O-])c1ccc2c(c1)S(=O)(=O)C=C2`, the Potency result is “inactive”.

On to `Cc1ccc(S(=O)(=O)/C=C/C#N)cc1`, for which the Potency result was “inactive”.

`NC[C@@H]1O[C@H](C23CC4CC(CC(C4)C2)C3)Cc2c1ccc(O)c2O`: the Potency entry is “inactive”.

Regarding `CN(CCCOc1ccc(Cc2ccccc2)cc1)CCC(=O)O`, the Potency result was “inactive”.

As to `CNCC[C@H](Oc1ccc(C(F)(F)F)cc1)c1ccccc1`, the Potency entry is “inactive”.

In the case of `COc1cc2c(CCNC(C)=O)c[nH]c2cc1Cl`, the Potency result is “inactive”.

Take `C[C@@H](CN1CCC(Cc2ccccc2)CC1)[C@@H](O)c1ccc(O)cc1`: the Potency result was “inactive”.

On to `NS(=O)(=O)C#Cc1ccccc1`, for which the Potency result is “inactive”.

Turning to `O=C(O)c1cc(=O)c2c(Cl)cc(Cl)cc2[nH]1`, the Potency result was “inactive”.

Regarding `CS(=O)(=O)c1ccc(-n2nc(C(F)(F)F)cc2-c2ccc(F)cc2)cc1`, the Potency result is “inactive”.

In the case of `NS(=O)(=O)c1ccc(-n2nc(C(F)(F)F)cc2-c2ccc(Cl)cc2)cc1`, the Potency entry is “inactive”.

As for `Cc1ccc(O)c(N=Nc2ccccc2)n1`, the Potency result is “inactive”.

`OC[C@H]1O[C@@H](n2cnc3c(NC4CCCCC4)ncnc32)[C@H](O)[C@@H]1O`: the Potency entry was “inactive”.

As for `CN1CC(=O)N/C1=N/C(=O)Nc1cccc(Cl)c1`, the Potency result was “inactive”.

For the origin of these results see PubChem BioAssay (NCATS).
